High-throughput results from PubChem.
Only some compounds are listed: those with a hit (about 2.6% of all), similar ones and a draw of the others.
TRPV1 agonist: agonists of human vanilloid receptor 1 (TRPV1); Q8NER1; TRPV1-expressing cells, Fluo-8 calcium influx, agonist mode; activation, % at 8.33 µM; hit rate 0.19% among 320,000; AID 540275; in the data active = activation above about 80%; inconclusive = between about 30% and that limit; note: 0% is about no effect
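TRPV1-expressing cells were cultured overnight at 35.5C and loaded with Fluo-8 calcium dye for 40 to 90 min at room temperature. After a 10 s baseline, compound was added and calcium influx was read kinetically for 3 min (ex 480/em 520 nm).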
KCNH2 3.1 inh: inhibitors of human KCNH2 3.1 potassium channel isoform | U2OS KCNH2 3.1, thallium flux FluxOr; stronger effect = lower value | activity change, % (tested at about 1.8 µM) | hit rate 0.95% among 340,000;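 active = maximum activity change below -70%; inconclusive = maximum activity change from -70% to -50%; inactive = maximum activity change above -50%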;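 note: thallium influx rate constant from kinetic fluorescence after stimulation buffer; % is set by controls: 0 for no effect and ±100 for the full control effect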
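Measured as rate of thallium-driven FluxOr signal in transduced U2OS cells carrying the 3.1 channel, read kinetically for 2 min upon stimulation; values are rate constants scaled to DMSO control wells.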
p53 reactivation: restores transcriptional activity of mutant p53; H1299 p53-A138V BP100-luciferase reporter, luminescence, 24 h; Potency, µM (titrated, usually from 92.2 µM), without a hit: top-dose activity change, positive = activation, most hits filed as activators; hit rate 0.063% among 320,000; active = well fitted activation curve with a large enough effect; inconclusive = small, poorly fitted or top-dose-only effect; inactive = no such curve, though single readings can be large or run the other way; note: potency is the fitted concentration of half-maximal effect; % of control where 0% means no effect; nearly all actives have a fitted effect of over 45% in size
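p53-null H1299 cells stably carrying temperature-sensitive p53-A138V and a BP100-luciferase reporter were pinned with compounds (4-point, 1:5 series) and held 24 hrs at 37 deg C. Luminescence was read 10 min after detection reagent.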
TRPV1 potentiator: enhances activation of the human vanilloid receptor TRPV1 | potentiation, % at 8.33 µM | TRPV1-expressing cells, Fluo-8 calcium influx, capsaicin EC20 potentiation | Q8NER1 | hit rate 0.02% among 320,000; in the data active = potentiation above about 80%; inconclusive = between about 30% and that limit; note: 0% is about no effect
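Cells expressing TRPV1 were dye-loaded with Fluo-8 and read kinetically: 10 s baseline, 3 min after compound (agonist portion), then 2 min after EC20 capsaicin (allosteric enhancer portion). Calcium-bound dye fluorescence at 480/520 nm.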
ClpP mod: qHTS Assay for Activators of ClpP; Potency, µM (titrated, usually from 57.5 µM), for the others: at the highest dose activity change, negative = active; AID 651965, 2013; purified B. subtilis ClpP, FRET peptide cleavage, 20 min; hit rate 1.9% among 340,000; active = well fitted falling curve with a large enough effect; inconclusive = small, poorly fitted or top-dose-only effect; inactive = no such curve, though single readings can be large or run the other way; note: potency is the fitted concentration of half-maximal effect; the source files actives as falling curves though it sought activators and does not explain the sign; nearly all actives have a fitted effect of over 65% in size
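FRET quenching reversal measured ClpP activation: 10 microg/mL B. subtilis ClpP at pH 8 with the FRET-FV decapeptide, read at 430 nm after 320 nm excitation. The 20-min minus 0-min signal was scaled between DMSO/no-enzyme wells and ADEP (5.8 microM final).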
hERG WT inh: inhibitors of human wildtype KCNH2 potassium channel; Q12809; U2OS, BacMam KCNH2, thallium flux FluxOr; stronger effect = lower value; activity change, % at 1.84 µM; hit rate 0.37% among 340,000; AID 720551;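 active = maximum activity change below -70%; inconclusive = maximum activity change between -70% and -50%; inactive = maximum activity change above -50%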; note: % is set by controls: 0 for no effect and ±100 for the full control effect
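U2OS cells were transduced with wild-type KCNH2 virus (2.03 x 10^8 / mL) for 4 h at room temperature, then cultured overnight at 37 C. Thallium flux was read with FluxOr dye. Rate constants were normalized to DMSO controls.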
The depositor's hits bear a star; ? = inconclusive; / = no result given; + = active, no number.

SMILES	TRPV1 agonist	KCNH2 3.1 inh	p53 reactivation	TRPV1 potentiator	ClpP mod	hERG WT inh
COC(=O)CSc1nnc(CNS(=O)(=O)c2ccc(Br)cc2)n1C	-1	-6	13%	6	/	5
Cc1cc(N)n2ncc(-c3ccccc3)c2n1	-2	3	?	2	-12%	-23
CC(=O)c1nc(N2CCN(S(=O)(=O)c3ccc(C)cc3)CC2)c2ccccc2n1	/	/	/	/	-3%	/
CCc1ccc2c(c1)C(C)=CC(C)(C)N2	1	5	5%	5	32µM*	-8
O=C(O)Cn1c(-c2cccs2)cc2cc(Cl)ccc21	/	/	/	/	5%	/
COc1ccc(CNC(=O)C2CCN(S(=O)(=O)c3ccc4c(c3)CCCN4C(C)=O)CC2)cc1	/	/	/	/	-4%	/
CC1CCC(NC(=O)CN2CCN(S(=O)(=O)c3ccc(Br)s3)CC2)CC1 (configuration not stated)	/	3	/	/	-4%	7
O=S(=O)(Nc1ccccc1)c1ccc(-c2csnn2)cc1	3	3	-4%	6	/	-5
CCOC(=O)c1c(C)[nH]c(C(=O)N/N=C\c2ccccc2O)c1C	1	-7	?	20	1%	24
COc1ccc(CN2C(=O)CN(S(C)(=O)=O)CC2(C)C(=O)NCc2ccccc2)cc1OC (configuration not stated)	/	/	/	/	0%	/
O=C(Nc1ccc(-c2cn3c(n2)SCC3)cc1)c1ccc2ccccc2n1	2	-4	12%	-5	22µM*	-3
O=C(C[n+]1ccc2ccccc2c1)Nc1cc(C(F)(F)F)ccc1Cl	2	-82*	-3%	-2	-12%	-47
COc1ccccc1CNC(=O)c1ccc2c(c1)nc(C)n2-c1ccccc1OC	/	/	/	/	-2%	/
Cc1cc(C)nc(NC(=O)c2cc(-c3ccc(C)s3)nc3ccccc23)c1	3	-7	-4%	11	16µM*	-1
Cc1cc(C)cc(NC(=O)C(=O)NCCc2sc(-c3cccc(F)c3)nc2C)c1	/	/	/	/	-3%	/
CC(C)OCCCNC(=S)N1CCC(C(=O)c2ccc(Cl)cc2)CC1	6	-13	/	16	0%	32
O=C(CCCN1CCN(c2ccccc2)CC1)c1ccc(F)cc1	/	-50	/	/	1%	34
Clc1cncc(Cl)c1NNc1c2ccccc2nc2ccccc12	9	10	0%	0	28µM*	-5
Cc1c(Cl)cccc1-n1nnc(-c2nc(-c3ccc4c(c3)OCO4)no2)c1C	/	/	/	/	-12%	/
O=C(Nc1ccc(-c2nc3ccccc3o2)cc1)C1CCCO1 (configuration not stated)	4	15	/	1	16µM*	10
Cc1cccc(NC(=O)CSc2nccn2Cc2ccc(F)cc2)c1C	/	/	/	/	-1%	/
COc1ccc(-c2cc(-c3nc4ccccn4c3NCc3ccccc3)ccc2OC)cc1	/	-101*	-9%	/	3%	-99*
CC(=O)N(CC1CCCO1)c1nnc(-c2ccccn2)s1 (configuration not stated)	0	11	?	1	16µM*	-6
CCOc1ccc(NC(=O)CN(C)C(=O)CCCc2nc3ccccc3c(=O)[nH]2)cc1OCC	1	3	-3%	8	16µM*	4
CC(C)N1C(=O)S/C(=C/c2ccc(Sc3nc4ccccc4[nH]3)o2)C1=O	?	3	-2%	0	-3%	-130*
SMILES	TRPV1 agonist	KCNH2 3.1 inh	p53 reactivation	TRPV1 potentiator	ClpP mod	hERG WT inh
COc1ccc(N(CC(=O)NCc2ccccc2)S(C)(=O)=O)cc1	4	2	-1%	-4	-1%	14
Cc1cc2cc(C(c3nnnn3C3CCCC3)N(Cc3cccnc3)Cc3ccco3)c(=O)[nH]c2cc1C (configuration not stated)	19	-3	4%	-1	?	-22
Cc1nnc(SCC(=O)Nc2cc(S(=O)(=O)N3CCCC3)ccc2Cl)n1C1CC1	-3	-97*	-6%	3	-2%	1
O=C(C[n+]1cccc2cc(Cl)ccc21)c1ccc(Br)cc1	/	/	/	/	-12%	/
c1ccc(C[C@H]2CN=C(Nc3ccccc3)N2CCC2CCCC2)cc1	-1	-94*	6%	10	-1%	18
CCc1cc(SC#N)cc(C)c1N	4	-74*	12%	0	1%	12
CC(O)(c1ccc(F)c(F)c1)c1nc(-c2ccc(S(C)(=O)=O)cc2)cs1 (configuration not stated)	/	/	/	/	-5%	/
CCOc1ccc(NC(=O)c2cc3c(=O)n4cccc(C)c4nc3s2)cc1	/	/	/	/	-3%	/
CC(C)OC(=O)c1cc2c(ccn2C)n1CC(=O)N(Cc1ccccc1)c1ccc(F)cc1	-6	-15	7%	9	32µM*	-12
Cc1cc(C)cc(NC(=O)CN2CCN(CCN=CC3=C(O)CC(C)(C)CC3=O)CC2)c1	-3	-93*	0%	-55	2%	5
Cc1ccc(CC(=O)N2CCN(c3ccccn3)CC2)cc1	-11	-5	5%	-4	22µM*	-7
CCN1/C(=C/C=C/c2oc3ccc(-c4ccccc4)cc3[n+]2CC)Oc2ccc(-c3ccccc3)cc21	105*	-160*	-12%	?	/	-96*
CN(c1ccccc1)S(=O)(=O)c1ccc(NC(=O)c2ccc(-c3ccccc3)cc2)cc1	1	2	4%	-22	25µM*	-11
O=C(NCC(=O)N1CCN(c2ncccn2)CC1)c1ccccc1F	/	2	22%	/	-12%	0
COC(=O)C1=CN(C(C)C)C=C(C(=O)OC)C1c1cc(Br)c(OC)c(OC)c1	-1	1	-6%	3	6.3µM*	-3
COCc1cc(C)n(CC(=O)NCc2ccccc2)c(=O)c1C#N	1	9	1%	10	4%	-3
O=C1[C@H](Cc2ccccc2)NC/C=C\C[C@H](c2ccc(Cl)cc2)N1Cc1ccc(Cl)cc1	/	/	/	/	-2%	/
COc1cc2c(-c3cccc(Cl)c3)nc3c(c(C)nn3-c3ccccc3)c2cc1OC	/	/	/	/	-28%	/
CCCCNC(=O)c1nc(-c2cnc(C)cn2)oc1-c1ccc(Cl)cc1	/	/	/	/	4%	/
COc1ccc(-c2n[nH]c(C(F)(F)F)c2-c2cc3ccccc3o2)c(O)c1	?	5	-5%	-18	25µM*	-12
CN1C(=O)/C(=C2/C=Cc3ccccc3N2CCCS(=O)(=O)O)SC1=S	-2	-17	4%	0	22µM*	-1
